Measured values from PubChem BioAssay (NCI).
Compounds without any hit were thinned out: in the full panel of roughly 79,000, 15% have a hit. Active and inactive are the calls of the source. Cut-off read from the data, not from the text of the source: active = growth inhibition above about 70%; inactive = the rest.

Tests used:
[1] = NCI Yeast Anticancer Drug Screen. Data for the rad50 strain (AID 155);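 note: 0% = growth of vehicle-only cultures of the same strain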; conditions: S. cerevisiae rad50 strain growth inhibition; at 50.0 µM; active compounds read high
Outline: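 DNA repair mutant yeast, compound exposure, growth read-out; inhibition is taken relative to vehicle.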

[2] = NCI Yeast Anticancer Drug Screen. Data for the mec2-1 strain (AID 157); conditions: S. cerevisiae mec2-1 strain, at 50.0 µM, active compounds read high
Outline: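 Cells of the genetically defined mec2-1 yeast strain are incubated with test compound. Inhibition of growth is calculated against vehicle-treated controls.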

[3] = NCI Yeast Anticancer Drug Screen. Data for the sgs1 mgt1 strain (AID 161);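 note: 0% = growth of cultures given vehicle only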; conditions: S. cerevisiae sgs1 mgt1 strain, at 50.0 µM, active compounds read high
Outline: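 Genetically altered yeast, compound exposure, growth inhibition relative to vehicle.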

[4] = NCI Yeast Anticancer Drug Screen. Data for the cln2 rad14 strain (AID 165);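 note: 0% = growth equal to vehicle treated cultures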; conditions: S. cerevisiae cln2 rad14 strain, at 50.0 µM, active compounds read high
Outline: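 The screen exposed genetically defined yeast (cln2 rad14) to test compounds and scored growth inhibition relative to vehicle-treated controls.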

[5] = NCI Yeast Anticancer Drug Screen. Data for the bub3 strain (AID 167); conditions: S. cerevisiae bub3 mutant strain, at 50.0 µM, active compounds read high
Outline: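 In this screen, a yeast mutant lacking normal mitotic checkpoint function is challenged with compound. Relative growth versus vehicle gives the inhibition value.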

[6] = NCI Yeast Anticancer Drug Screen. Data for the mlh1 rad18 strain (AID 175); conditions: S. cerevisiae mlh1 rad18 strain growth inhibition; at 50.0 µM; active compounds read high
Outline: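 Compound-treated yeast growth, normalised to vehicle controls. Strain bears defined DNA repair mutations.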

Measured: growth inhibition

O=c1ccc2cc3ccoc3c(O)c2o1
inactive: [1] 28.6% | [2] 0% | [3] 25.7% | [4] 30.6% | [5] 10.8% | [6] 18.2%

COC12CC3(C)C(C4=CC(=O)OC4)CCC3(O)C3CCC4=CC(=O)CCC4(CO1)C32 (stereo unspecified)
inactive: [1] -1.85% | [2] -10.2% | [3] -11.4% | [4] 15.8% | [5] -16.9% | [6] 6.6%

N[C@@H]1CCCC[C@@H]1N.O=P([O-])([O-])CN(CP(=O)([O-])[O-])CP(=O)([O-])[O-].[Pt+2]
inactive: [1] -5.05% | [2] -6.4% | [3] -10.2% | [4] 14.9% | [5] -0.1% | [6] -21.1%

CN(C)CCNC(=O)c1cc([N+](=O)[O-])cc2c1Oc1ccccc1O2
inactive: [1] -7.05% | [2] -12.6% | [3] -7.35% | [4] 16.9% | [5] -7.2% | [6] -7.3%

CC[As](=O)(O)c1ccc(OC)c(I)c1
inactive: [1] 1.75% | [2] -15.3% | [3] 18.3% | [4] -76.5% | [5] 4.35% | [6] 0.75%

COC(=O)C1(F)C(=O)NC(=O)NC1O (stereo unspecified)
inactive: [1] -4.6% | [2] -2.75% | [3] 3.5% | [4] 14.7% | [5] 0.85% | [6] 2.25%

CO[C@@]12[C@H](COC(N)=O)C3=C(C(=O)C(C)=C(NCCO)C3=O)N1C[C@@H]1N[C@@H]12
inactive: [1] 3.75% | [2] -27.1% | [3] 21.1% | [4] -0.4% | [5] 7.35% | [6] -7.45%

CN1C(c2cccnc2)=NCC12CCCC2
inactive: [1] -2.95% | [2] -10.1% | [3] 6.45% | [4] -17.2% | [5] -10.2% | [6] -9.45%

C=CCOC(=O)Cc1ccccc1
inactive: [1] 20.5% | [2] -5.35% | [3] 4.9% | [4] -31.9% | [5] -39.2% | [6] -3.9%

CC(C)(C(=O)c1ccccc1)N1CC1
inactive: [1] -0.65% | [2] 2.8% | [3] -4.75% | [4] -10.6% | [5] -23.6% | [6] -8.25%

[Cl][Hg][c]1ccccc1N=Nc1ccccc1
active: [1] 91.7% | [2] 98.5% | [3] 94.4% | [4] 97% | [5] 98% | [6] 94.5%

NC(=O)Nc1ccc([As]=O)cc1 (stereo unspecified)
inactive: [1] 8% | [2] -5.7% | [3] -1.3% | [4] 11.5% | [5] -15.2% | [6] 2.65%

C#CC(=O)[O][Sn]([c]1ccccc1)([c]1ccccc1)[c]1ccccc1
active: [1] 99% | [2] 99.1% | [3] 99.3% | [4] 99.2% | [5] 98.9% | [6] 99%

CN1CCC[N+](C)=C1c1ccc(N(C)C)cc1
inactive: [1] -22.7% | [2] -12.3% | [3] -4.5% | [4] -14.2% | [5] -10.1% | [6] -7.15%

COc1ccc([Se]c2ccc(OC)cc2OC)c(OC)c1
inactive: [1] -19.1% | [2] -39% | [3] 2.8% | [4] -18.3% | [5] 8.5% | [6] -13.2%

[C-]#[N+]CS(=O)(=O)c1ccc(C)cc1
inactive: [1] -17.4% | [2] -11.1% | [3] -7.3% | [4] 11.1% | [5] 3.85% | [6] 1.4%

CC(C)(C)N1OC1c1cccc(Cl)c1 (stereo unspecified)
inactive: [1] 29.6% | [2] 29.4% | [3] 10.8% | [4] 11.9% | [5] -2.85% | [6] 36.5%

S=P12OCCC(CO1)O2 (stereo unspecified)
inactive: [1] 8.2% | [2] -9.35% | [3] 3.85% | [4] -23.8% | [5] -8.15% | [6] -3.15%

O=C1NC(=O)C2(c3ccccc3)CCN1C2=O (stereo unspecified)
inactive: [1] 1.35% | [2] 4.6% | [3] 1.8% | [4] -7% | [5] -12.2% | [6] 10%

CCOC(=O)P(=O)(OCC)OCC
inactive: [1] 6.9% | [2] -37.2% | [3] -11% | [4] -1.2% | [5] 4.95% | [6] -1.1%

CC(/C=C/C1OC(=O)C=CC1C)=C\C(C)C/C=C/C(C)=C/C(CO)C(=O)C(C)C(O)C(C)C/C(C)=C/C(=O)O (stereo unspecified)
inactive: [2] 62.2% | [4] 62.6%
active: [1] 73.1% | [3] 81.9% | [5] 77.6% | [6] 87.4%

Cc1cc(C)c(C#N)c(SSC(Cl)(Cl)Cl)n1
inactive: [1] 5.75% | [2] 18.9% | [3] 59.2% | [4] 15.1% | [5] 61.9% | [6] 40.9%

COc1ccc(-n2c(C)nc3ccccc3c2=O)cc1CN(CCCl)CCCl
inactive: [1] 4.45% | [2] -3.55% | [3] -8.15% | [4] -22.1% | [5] 2.6% | [6] 2.3%

CC(=O)Nc1ccc([N+](=O)[O-])c(C(F)(F)F)c1
inactive: [1] -4.2% | [2] -6.4% | [3] 9.05% | [4] 13.1% | [5] -3.9% | [6] 6.05%

O=NC1C(=O)NC(=O)NC1=O
inactive: [1] 1.75% | [2] -5.85% | [3] 3.45% | [4] 14.7% | [5] 11.7% | [6] -3.65%

CC(=O)OC[C@]12CCC(C)=C[C@H]1O[C@@H]1[C@H](O)[C@@H](OC(C)=O)[C@@]2(C)[C@@]12CO2
inactive: [1] -9.2% | [2] -26.6% | [3] 14.9% | [4] -3.45% | [5] -1.3% | [6] -6.7%

CN(C)c1ccc(NP(=O)(Nc2ccc(N(C)C)cc2)N(CCCl)CCCl)cc1
inactive: [1] 24.2% | [2] 2.1% | [3] 11% | [4] 5.8% | [5] 12.2% | [6] 7.6%

COc1cc2c(cc1OC)-c1c3c(cc4c1[C@@H](C2)N(C)CC4)OCO3
inactive: [1] -23.8% | [2] -12.8% | [3] -12.8% | [4] -1.9% | [5] -21.7% | [6] -17.6%

OC(c1ccc2ccccc2n1)C1CCCCN1 (stereo unspecified)
inactive: [1] 14.2% | [2] -6.45% | [3] 7.05% | [4] -8.15% | [5] -1.7% | [6] 11.1%

CN(C)c1ccc(C=C2C(=O)NC(=O)NC2=O)cc1
inactive: [1] 37.9% | [2] -16.4% | [3] 19.1% | [4] 14.4% | [5] 14.8% | [6] 9.65%

C=CCOC(=O)C(Br)CC (stereo unspecified)
inactive: [1] 7.65% | [2] -3.2% | [3] -3.7% | [4] -6.25% | [5] 11.9% | [6] -14.5%

CC(=O)OC(c1ccccc1Cl)C(Cl)(Cl)Cl (stereo unspecified)
inactive: [1] -16.9% | [2] -9.35% | [3] -4.65% | [4] -39.9% | [5] -14.2% | [6] -5.55%

O=NNc1cncc(NN=O)n1
inactive: [1] -37.9% | [2] 1.1% | [3] -2.8% | [4] -14.9% | [5] -4.95% | [6] 3.75%

C[N+]1(C)C2CCC1CC(O)C2 (stereo unspecified)
inactive: [1] 5.45% | [2] -9.85% | [3] 3.55% | [4] 23.1% | [5] -6.35% | [6] 3.6%

COc1cc(C=C2C(=O)NC(=O)NC2=O)ccc1O
inactive: [1] 1.85% | [2] -23.4% | [3] 5.05% | [4] 4.3% | [5] -2% | [6] 6.35%

S=C(SP(SC(=S)N1CCCCC1)SC(=S)N1CCCCC1)N1CCCCC1
inactive: [1] 28.9% | [2] -31.9% | [3] 47.5% | [4] -10.2% | [5] -2.2% | [6] 39.7%

O=C(c1ccccc1)C1NC1c1ccccc1 (stereo unspecified)
inactive: [1] 13.8% | [2] 39.4% | [3] 1.65% | [4] -16.6% | [5] 19.8% | [6] 10.2%

ClCCN(CCCl)c1ccc(C=Nc2ccccc2)cc1
inactive: [1] 34.5% | [2] 21.1% | [3] 59.6% | [4] 12.2% | [5] 2% | [6] 28.6%

CC(=O)O[C@@]12CO[C@@H]1CC(O)[C@@]1(C)C(=O)[C@H](O)C3=C(C)C(O)C[C@@](O)(C(OC(=O)c4ccccc4)C12)C3(C)C (stereo partly specified)
inactive: [1] -12.8% | [2] -28.4% | [3] -12.3% | [4] -5.9% | [5] -29.4% | [6] -8.65%

C1NCC2CNCC1O2
inactive: [1] 3.2% | [2] -12.4% | [3] -7.95% | [4] 6.35% | [5] 7.9% | [6] -3.15%

O=C(CBr)OCCOC(=O)CBr
inactive: [1] 0.55% | [2] 18.4% | [3] -8.5% | [4] 14.4% | [5] 28.5% | [6] -3.95%
